# This is a sample that favours compounds with a hit; in the whole collection about 9.2% have one here.
# ELG1 genotox: induces genotoxicity in HEK293T cells with luciferase-tagged ELG1. Potency, µM (top dose mostly 46 µM), for the others: at the highest dose activity change, positive = activation, actives largely listed as activators. HEK293T ELG1-luciferase reporter, luminescence, 16 h. actives 1.3% (n = 330,000); note: % of control where 0% means no effect; nearly all actives have a fitted effect of over 60% in size
#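 HEK293T cells expressing luciferase-tagged ELG1 were exposed to compound or DMSO vehicle for 16 hr at 37 °C and 5% CO2. Luciferase activity was then measured with ONE-Glo after 30 min at room temperature.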
# FLuc modulator: inhibits or activates purified firefly luciferase, miR-21 counter-screen | purified FLuc, Km substrates, luminescence inhibition | Potency, µM (doses to about 57.5 µM), for inactives: top-dose activity change, negative = inhibition, actives largely listed as inhibitors | actives 6.9% (n = 360,000) | AID 588342;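 note: plate controls were vehicle for no effect and reference inhibitor for full effect; nearly all actives have a fitted effect of over 55% in size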
#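 Purified P. pyralis luciferase (10nM final) with 10uM D-luciferin and 10uM ATP (Km levels) in 50mM Tris acetate pH 7.5, 10mM Mg acetate, 0.01% Tween-20, 0.05% BSA; qHTS 6-point titration, ~60 µM downward; luminescence read.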
# SMN2 splice enh: increases expression of the SMN2 splice variant; HEK293 SMN2-luciferase splicing reporter, luminescence, 30-36 h; Potency, µM (titrated, usually from 46.1 µM), without a hit: top-dose activity change, positive = activation, actives largely listed as activators; actives 2.8% (n = 210,000); note: % of control where 0% means no effect; nearly all actives have a fitted effect of over 55% in size
#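 HEK293 cells carry an SMN2 minigene-luciferase reporter in which exon 7 inclusion puts luciferase in frame. Cells were seeded at 2000 cells/well, attached for 10-12 hours, then exposed to compounds for 30-36 hours at 37C before ONE-Glo luminescence.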
# Rab9 promoter act: Rab9 promoter activation; Huh7 Rab9 promoter-luciferase reporter, luminescence, 24 h; actives 2.8% (n = 320,000); Potency, µM (series often up to 9.22 µM), for inactives: at the highest dose activation, negative = inhibition, most hits filed as activators; AID 485297; note: % of control where 0% means no effect; nearly all actives have a fitted effect of over 60% in size
#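 Using Huh7 cells stably transfected with Rab9 promoter–luciferase, compounds were incubated 24 h at 37 °C, 5% CO2; luciferase luminescence was read 10 min after reagent addition.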
# NPC1 prom act: activates the NPC1 promoter; Potency, µM (series often up to 9.22 µM), for the others: top-dose activation, actives largely listed as activators; actives 2.4% (n = 320,000); Huh7 NPC1 promoter luciferase reporter, 24 h; AID 485313; note: % of control where 0% means no effect; nearly all actives have a fitted effect of over 60% in size
#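 In 1536-well qHTS, Huh7 cells harboring an NPC1 promoter–luciferase construct received compound for 24 h; activation was quantified by luminescence following luciferase reagent addition.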
# ELG1 repair inh: blocks ELG1-dependent DNA repair in HEK293T cells; actives 2.3% (n = 330,000); AID 504467; HEK293T ELG1-luciferase reporter, luminescence, 16 h; DNA damage induced by 5-fluorouridine; Potency, µM (doses to about 46.1 µM), without a hit: at the top dose activity change, negative = inhibition, actives largely listed as inhibitors; note: % is set by controls: 0 for no effect and ±100 for the full control effect; nearly all actives have a fitted effect of over 55% in size
#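 In this reporter screen, reduction of luminescence relative to DMSO vehicle indicated activity. Compounds and 5-fluorouridine were added together to 2,000 cells per well, incubated for 16 hr at 37 °C, then developed with ONE-Glo.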
# ELG1 FLuc counter: luciferase inhibition in cell-free luciferin readout for ELG1 hits; shares compounds with ELG1 repair inh; cell-free firefly luciferase luminescence counter-screen, ViewLux; Potency, µM (doses to about 46.1 µM), inactives show top-dose activity change, negative = inhibition, usual class: inhibitors; actives 3% (n = 350); AID 624247; note: % is set by controls: 0 for no effect and ±100 for the full control effect
# ELG1-Luc inh: confirmation of human ELG1-dependent DNA repair inhibitors; shares compounds with ELG1 repair inh; HEK293T ELG1-luciferase levels, luminescence; cells co-treated with 5-fluorouridine; Potency, µM (top dose mostly 46.1 µM), for the others: at the top dose activity change, negative = inhibition, usual class: inhibitors; actives 68% (n = 670); AID 624248; note: % is set by controls: 0 for no effect and ±100 for the full control effect; nearly all actives have a fitted effect of over 55% in size
# Target sequence (Q96QE3 whole entry, looked up): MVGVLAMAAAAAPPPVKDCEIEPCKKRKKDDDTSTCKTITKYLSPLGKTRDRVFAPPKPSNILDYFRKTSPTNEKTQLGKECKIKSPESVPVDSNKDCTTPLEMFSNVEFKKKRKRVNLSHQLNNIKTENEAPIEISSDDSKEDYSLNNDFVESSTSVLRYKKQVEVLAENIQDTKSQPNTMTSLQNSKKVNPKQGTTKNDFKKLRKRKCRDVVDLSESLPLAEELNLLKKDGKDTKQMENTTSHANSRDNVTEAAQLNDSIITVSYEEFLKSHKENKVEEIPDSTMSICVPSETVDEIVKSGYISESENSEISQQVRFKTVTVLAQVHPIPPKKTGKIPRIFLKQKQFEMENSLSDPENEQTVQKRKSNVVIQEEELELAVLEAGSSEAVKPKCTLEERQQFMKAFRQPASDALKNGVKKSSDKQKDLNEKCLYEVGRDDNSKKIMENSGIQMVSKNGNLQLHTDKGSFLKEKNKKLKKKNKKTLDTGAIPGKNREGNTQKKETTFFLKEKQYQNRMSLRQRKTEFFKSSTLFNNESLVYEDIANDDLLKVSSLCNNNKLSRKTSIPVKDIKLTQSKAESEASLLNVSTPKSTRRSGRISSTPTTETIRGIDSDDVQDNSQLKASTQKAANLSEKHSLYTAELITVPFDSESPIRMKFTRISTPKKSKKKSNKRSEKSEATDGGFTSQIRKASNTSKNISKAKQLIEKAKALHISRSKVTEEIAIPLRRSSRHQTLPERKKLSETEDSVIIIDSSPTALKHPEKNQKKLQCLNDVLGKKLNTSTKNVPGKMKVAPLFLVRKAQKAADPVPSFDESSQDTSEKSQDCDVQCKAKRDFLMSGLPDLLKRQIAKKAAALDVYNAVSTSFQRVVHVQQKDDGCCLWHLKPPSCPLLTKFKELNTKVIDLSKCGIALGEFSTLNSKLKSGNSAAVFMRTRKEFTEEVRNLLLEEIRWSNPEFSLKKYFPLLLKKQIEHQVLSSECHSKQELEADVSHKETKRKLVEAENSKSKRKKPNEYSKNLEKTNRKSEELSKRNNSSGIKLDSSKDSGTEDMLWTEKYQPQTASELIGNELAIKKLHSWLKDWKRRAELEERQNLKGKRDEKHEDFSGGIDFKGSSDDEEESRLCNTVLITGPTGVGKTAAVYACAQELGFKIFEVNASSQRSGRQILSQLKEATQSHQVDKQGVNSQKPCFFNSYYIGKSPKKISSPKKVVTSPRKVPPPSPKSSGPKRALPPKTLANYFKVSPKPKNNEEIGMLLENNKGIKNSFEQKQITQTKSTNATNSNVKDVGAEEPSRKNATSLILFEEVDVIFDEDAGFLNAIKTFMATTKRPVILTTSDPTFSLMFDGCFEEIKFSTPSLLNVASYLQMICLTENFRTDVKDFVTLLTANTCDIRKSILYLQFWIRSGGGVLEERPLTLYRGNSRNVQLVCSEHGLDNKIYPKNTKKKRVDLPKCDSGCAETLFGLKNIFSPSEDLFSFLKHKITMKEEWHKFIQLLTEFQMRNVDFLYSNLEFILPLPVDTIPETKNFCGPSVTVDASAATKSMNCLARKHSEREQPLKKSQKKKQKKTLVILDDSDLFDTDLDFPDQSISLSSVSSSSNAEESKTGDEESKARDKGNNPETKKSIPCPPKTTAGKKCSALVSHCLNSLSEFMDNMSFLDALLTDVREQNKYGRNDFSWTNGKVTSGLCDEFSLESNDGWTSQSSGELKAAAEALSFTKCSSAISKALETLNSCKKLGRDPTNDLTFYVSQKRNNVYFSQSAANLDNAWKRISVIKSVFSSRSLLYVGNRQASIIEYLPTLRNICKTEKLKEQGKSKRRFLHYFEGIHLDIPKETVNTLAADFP
# ELG1 MMS Luc: MMS-stimulated human ELG1 repair inhibition, confirmed; shares compounds with ELG1 repair inh; HEK293T luciferase-tagged ELG1 level, MMS stimulated; Potency, µM (doses to about 46.1 µM), for the others: at the top dose activity change, negative = inhibition, hits mostly inhibitors; actives 53% (n = 670); note: % is set by controls: 0 for no effect and ±100 for the full control effect; nearly all actives have a fitted effect of over 60% in size
# ELG1 5FU viab: confirmation of ELG1 repair inhibitors: viability with 5FU; shares compounds with ELG1 repair inh; cell viability with 5-FU, ELG1-dependent repair; Potency, µM (series often up to 46.1 µM), for the others: at the highest dose activity change, negative = viability loss, actives largely listed as cytotoxic; 670 tested, under 10 active;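 note: ELG1-luc HEK293T cells cotreated with 5-fluorouridine at 10 µM final; viability measured 16 h after compound addition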
# ELG1 MMS viab: confirmation of ELG1 repair inhibitors: viability with MMS. shares compounds with ELG1 repair inh. Cell viability with MMS, ELG1-dependent DNA repair. Potency, µM (titrated, usually from 46.1 µM), inactives show at the highest dose activity change, negative = viability loss, actives largely listed as cytotoxic. actives 33% (n = 670);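 note: ELG1-luc HEK293T cells co-treated with 10 µM MMS; viability read 16 h after compound addition; % is set by controls: 0 for no effect and ±100 for the full control effect; nearly all actives have a fitted effect of over 60% in size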
# Cell viab unstim: affects unstimulated cell viability, ELG1 hit counter-screen; cell viability counter-screen, unstimulated, luminescence; actives 8% (n = 900); Potency, µM (series often up to 45.9 µM), inactives show at the highest dose activity change, negative = loss of viability, most hits filed as cytotoxic; shares compounds with ELG1 repair inh;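 note: compound exposure lasted 16 hours before reading; % is set by controls: 0 for no effect and ±100 for the full control effect; nearly all actives have a fitted effect of over 55% in size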
# FLuc biochem: inhibits purified firefly luciferase, counter-screen for ELG1 hits; purified firefly luciferase, luminescence counter-screen; shares compounds with ELG1 repair inh; Potency, µM (top dose mostly 57.5 µM), without a hit: top-dose activity, negative = inhibition, most hits filed as inhibitors; actives 10% (n = 350); AID 624253; note: % is set by controls: 0 for no effect and ±100 for the full control effect
# Starred values were filed as active, the others as inactive; ? = inconclusive; / = no result given; [ ] = remark or other dose. Calls come from the whole dose curve; as a rule, active = well fitted curve in the direction sought with a large enough effect; inconclusive = small, poorly fitted or top-dose-only effect, or another doubt; inactive = no such curve, though single readings can be large; an effect the other way counts as inactive or inconclusive. Potency is the fitted concentration of half-maximal effect.
SMILES,ELG1 genotox,FLuc modulator,SMN2 splice enh,Rab9 promoter act,NPC1 prom act,ELG1 repair inh,ELG1-Luc inh,ELG1 MMS Luc,ELG1 5FU viab,ELG1 MMS viab,Cell viab unstim,others
COc1ccc(CCNC(=O)c2ccc(SC)cc2OC)cc1,-6%,-11%,-6%,-1%,-9%,?,/,/,/,/,/,
O=[N+]([O-])c1cc2c(c(CSc3nnc(Nc4ccccc4)s3)c1)OCOC2,2%,1%,-10%,-11%,0%,4.6µM*,?,1µM*,0%,0.79µM*,?,
CCC/C=N/NC(=O)c1[nH]c2c([N+](=O)[O-])cccc2c1C,5%,2%,7%,-2%,0%,5%,/,/,/,/,/,
CCOc1ccc(-c2[nH]ncc2-c2ccc(OC)c(OC)c2)c(O)c1,-26%,1%,-12%,-15%,-33%,2.3µM*,13µM*,?,-4%,?,?,
Cc1ccc(-c2nc3c(c(SCC(=O)Nc4cccc(C(=O)O)c4)n2)Cc2cccc(C)c2O3)cc1,/,?,7%,-2%,8%,/,76%,77%,7%,?,5%,ELG1 FLuc counter=72%;FLuc biochem=?
COc1ccc(Oc2ccc(N/C=C3/CCCC3=O)cc2)cc1,1%,0%,-10%[1.84 µM],13%,-2%,2%,/,/,/,/,/,
O=C(Nc1nc(-c2ccc3c(c2)OCCO3)cs1)c1ccc(S(=O)(=O)N2CCCCC2)cc1,-13%,0%,-76%,-10%,-14%,4.1µM*,?,2.8µM*,7%,3.5µM*,-18%,
COc1cc(/C=C(\C#N)C(=O)Nc2cccc(C(=O)O)c2)ccc1OCc1ccc(F)cc1,21µM*,-14%,/,-1%,-1%,?,/,/,/,/,5%,
CC(C)(C)OC(=O)NCCCCCNC(=O)c1ncn(Cc2ccccc2)c1C(=O)NCCCCCNC(=O)OC(C)(C)C,-5%,/,/,/,/,4.1µM*,7.1µM*,-12%,?,?,-7%,
COc1ccc(NC(=O)/C(C#N)=C/c2cc(C)n(-c3ccc(N4CCOCC4)c([N+](=O)[O-])c3)c2C)cc1,-8%,1%,-66%,-25%,-18%,2.9µM*,4.4µM*,4µM*,-1%,?,?,
O=C(CSc1ccc(Cl)cc1)Nc1cccc(-c2nc3ncccc3o2)c1,-8%,-16%,-19%,9%,0%,?,/,/,/,/,/,
CNC(=S)N/N=C/c1c(C(=O)OC)cnn1-c1ccc(F)cc1F,-6%,1%,/,-5%,1%,?,/,/,/,/,/,
CC(C)CNc1nnnc2c1sc1nc(N3CCOCC3)c3c(c12)CC(C)(C)SC3,-3%,1%,-17%,-7%,-10%,4.1µM*,4.5µM*,1%,?,9%,-2%,ELG1 FLuc counter=1%;FLuc biochem=4%
Cc1ccc(S(=O)(=O)NCc2ccncc2)c(C)c1C,0%,-5%,/,-5%,-3%,0%,10%,1µM*,-10%,1.1µM*,?,ELG1 FLuc counter=-8%;FLuc biochem=-4%
Cn1cncc1C#Cc1ccc2cc(CCO)oc(=O)c2c1,7%,-19%,/,-1%,13%,26%,/,/,/,/,/,
CCOC(=O)c1c(C)sc(Sc2ccc(Cl)cc2[N+](=O)[O-])c1OC,-12%,-1%,-1%,-3%,-2%,10%,/,/,/,/,/,
Cn1c(C(=O)O)c(CC(=O)N2CCC(Cc3ccccc3)CC2)c2ccccc21,0%,-2%,-5%,-7%,-1%,?,/,/,/,/,/,
Cc1ccc(-c2cn3nc(-c4ccccc4)c(-c4ccccc4)nc3n2)cc1,0%,-13%,/,2%,4%,0%,/,/,/,/,/,
COc1ccc(C2CC(c3ccc4ccccc4c3)=NN2C(=O)CN2CCC(C(N)=O)CC2)cc1 (configuration not stated),-11%,?,-102%,?,16%,-13%,/,/,/,/,/,
CCc1c(C)sc2nc3c(C(=O)N4CCOCC4)cc(C(=O)c4ccccc4O)cn3c(=O)c12,-12%,-12%,-15%,-15%,2%,?,/,/,/,/,/,
CN(C)c1ccc(/C=C2\C=Cc3ccccc32)c(F)c1,/,/,/,/,/,/,/,/,/,/,-4%,
COc1cc2c(C#CCCCO)c(-c3ccsc3)oc(=O)c2cc1OC,5%,/,/,/,/,4.1µM*,6.3µM*,?,-1%,?,?,
COc1ccc2cc3c(N)nn(C(=O)c4ccccc4[N+](=O)[O-])c3nc2c1,-10%,-7%,-38%,0%,7%,2.3µM*,1.8µM*,14µM*,4%,?,?,
CC1(C)Cc2c(c(N3CCOCC3)nc3sc4c(NCc5ccco5)nnnc4c23)CS1,-10%,4%,?,-11%,-8%,4.1µM*,4.5µM*,-2%,?,?,-2%,ELG1 FLuc counter=3%;FLuc biochem=0%

# High-throughput results as filed in PubChem.
